This is a sample that favours compounds with a hit; in the whole collection about 0.41% have one here.
TRPML1 inh: blocks the human TRPML1 channel; Q9GZU1; TRPML1-inducible cells, Ca2+ dye fluorescence, FDSS; stronger effect = lower value; inhibition of EC80 agonist-evoked calcium signal; activity change, negative = inhibition, % (test concentration not listed); 0.02% of 390,000 active; AID 624415; in the data active means activity change below about -50%; inconclusive means between about -30% and that limit;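 further: stimulus is agonist 54-4 at its EC80 concentration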
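Tet-induced TRPML1-DL cells loaded with Ca8 no-wash calcium dye were read kinetically on FDSS. Compound addition was followed by EC80 agonist 54-4 (4 uM final); inhibition was read over 110 s.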
AT treatment: potential ataxia-telangiectasia treatment; F2112 A-T fibroblasts, KAP-1 phosphorylation AlphaLISA; neocarzinostatin DNA damage 30 min before lysis; Potency, µM (series often up to 57.5 µM), actives largely listed as activators; 0.19% of 320,000 active; AID 485349; active means well fitted activation curve with a large enough effect; inconclusive means small, poorly fitted or top-dose-only effect; inactive means no such curve, though single readings can be large or run the other way; further: nearly all actives have a fitted effect of over 45% in size
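hTERT-immortalized A-T patient fibroblasts (F2112), 500 cells/well in OPTI-MEM, 1% FBS, got compounds for 60 min, then NCS for 30 min at 37C. Lysates were then assayed for phospho-KAP-1 by AlphaLISA (anti-pKAP1 donor, anti-KAP1 acceptor beads), 6 hr at 25C.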
TRPML1 ag: agonists of human TRPML1 channel | Q9GZU1 | activation, % (concentration not given with the values) | TRPML1-expressing cells, Ca2+ dye fluorescence, FDSS | 0.12% of 410,000 active | AID 624414; in the data active means activation above about 50%; inconclusive means mostly about 30% to 49%
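Kinetic FDSS Ca2+ read in Tet-induced TRPML1-DL cells (ABD Ca8 dye plus quencher, 45-90 min RT loading): baseline, then compound, then 110 s agonist window; EC80 agonist 54-4 at 4uM final added afterwards for a 110 s antagonist window.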
TRPV1 PAM: human TRPV1 potentiation; TRPV1-expressing cells, Fluo-8 calcium influx, capsaicin EC20 potentiation; 0.02% of 320,000 active; potentiation, % at 8.33 µM; in the data active means potentiation above about 80%; inconclusive means between about 30% and that limit
Target sequence (Q8NER1 whole entry, looked up): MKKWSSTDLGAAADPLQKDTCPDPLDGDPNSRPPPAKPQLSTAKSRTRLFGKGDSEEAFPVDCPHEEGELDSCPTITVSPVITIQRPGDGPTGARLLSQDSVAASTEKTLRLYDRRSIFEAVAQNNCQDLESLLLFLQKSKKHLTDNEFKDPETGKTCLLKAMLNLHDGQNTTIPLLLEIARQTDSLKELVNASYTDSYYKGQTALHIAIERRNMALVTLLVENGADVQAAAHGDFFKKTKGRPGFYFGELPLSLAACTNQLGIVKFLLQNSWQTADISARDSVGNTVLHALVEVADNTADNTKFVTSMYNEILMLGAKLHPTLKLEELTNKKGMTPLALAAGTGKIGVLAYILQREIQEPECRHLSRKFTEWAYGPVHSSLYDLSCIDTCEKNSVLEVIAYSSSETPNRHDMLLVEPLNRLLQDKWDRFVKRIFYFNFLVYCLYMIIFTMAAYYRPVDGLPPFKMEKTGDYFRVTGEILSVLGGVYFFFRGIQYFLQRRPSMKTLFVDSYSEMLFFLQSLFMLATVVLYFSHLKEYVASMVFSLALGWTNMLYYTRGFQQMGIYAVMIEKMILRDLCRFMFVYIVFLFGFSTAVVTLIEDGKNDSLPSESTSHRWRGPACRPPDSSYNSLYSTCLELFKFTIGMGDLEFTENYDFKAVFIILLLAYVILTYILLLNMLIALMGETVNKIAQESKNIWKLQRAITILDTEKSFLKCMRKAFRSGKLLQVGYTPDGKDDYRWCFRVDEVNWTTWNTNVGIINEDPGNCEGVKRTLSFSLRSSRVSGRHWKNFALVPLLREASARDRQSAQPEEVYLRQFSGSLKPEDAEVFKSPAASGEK
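TRPV1-expressing cells were cultured overnight at 35.5C and loaded with Fluo-8 calcium dye for 40 to 90 min at room temperature. After a 10 s baseline, compound was added and calcium influx was read kinetically for 3 min (ex 480/em 520 nm).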
TRPV1 ag: agonists of human vanilloid receptor 1 (TRPV1) | Q8NER1 | AID 540275 | TRPV1-expressing cells, Fluo-8 calcium influx, agonist mode | activation, % at 8.33 µM | 0.19% of 320,000 active; in the data active means activation above about 80%; inconclusive means between about 30% and that limit
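Fluo-8 calcium influx in TRPV1-expressing cells, kinetic read (ex 480/em 520 nm). Compound added and read 3 min for agonist activity, followed by capsaicin at EC20 final and 2 min further read for enhancement.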
A number is an active result.

For COc1cccc(NC(=O)COc2ccccc2C(=O)Nc2ccccc2)c1 the results were TRPML1 ag inactive.
Cc1cc(Sc2nnc(N)s2)c2ccccc2n1 was read as TRPML1 inh inactive, AT treatment 40µM, TRPML1 ag inactive, TRPV1 PAM inactive and TRPV1 ag inactive.
CCOC(=O)C(=O)Nc1nnc(Cc2ccc(OC)c(OC)c2)s1 was read as TRPML1 inh inactive, AT treatment 28µM, TRPML1 ag inactive, TRPV1 PAM inactive and TRPV1 ag inactive.
`C/C(=N\NC(=O)c1ccncc1)c1cccc(NC(=O)c2ccc(C(C)(C)C)cc2)c1` gave TRPML1 inh inactive, AT treatment inactive, TRPML1 ag inactive, TRPV1 PAM inactive and TRPV1 ag 85.
CCCNC(=O)OCCC12CC3CC(CC(C3)C1)C2 was read as TRPML1 inh inactive, AT treatment 32µM, TRPML1 ag inactive, TRPV1 PAM inactive and TRPV1 ag inconclusive.
`C/C(=N/NC(=O)c1ccncc1)c1ccc(NC(=O)c2ccccc2)cc1` gave TRPML1 inh inactive, AT treatment inactive, TRPML1 ag inactive, TRPV1 PAM inactive and TRPV1 ag inconclusive.
Screening COc1ccccc1/C=C/C(=O)Nc1cccnc1Cl returned TRPML1 inh inactive, AT treatment inactive, TRPML1 ag inactive, TRPV1 PAM inactive and TRPV1 ag inconclusive.
For Cc1cccc2c(C(O)c3c[nH]c4c(C)cccc34)c[nH]c12 the results were TRPML1 ag inactive.
Screening Cn1c(N2CCCC2)nc2c1c(=O)n(Cc1ccc(Cl)cc1)c(=O)n2C returned TRPML1 inh inactive, AT treatment inactive, TRPML1 ag inactive, TRPV1 PAM inactive and TRPV1 ag inconclusive.
For CC1=CC(=O)C(C(C)C)=C/C1=N/OS(=O)(=O)c1ccccc1 the results were TRPML1 inh inactive, AT treatment inactive, TRPML1 ag 50, TRPV1 PAM inactive and TRPV1 ag inactive.
CCCOc1ccc(Cc2nn3c(=O)/c(=C/c4ccco4)sc3nc2=O)cc1 was read as TRPML1 inh inactive, AT treatment inactive, TRPML1 ag 50, TRPV1 PAM inactive and TRPV1 ag inactive.
For O=C1c2ccccc2C(=O)N1CC1c2ccccc2CCN1S(=O)(=O)c1cnc[nH]1 (centres undefined) the results were TRPML1 inh inactive, AT treatment inactive, TRPML1 ag inactive, TRPV1 PAM inactive and TRPV1 ag inactive.
O=C(NCCc1csc(-c2ccccc2)n1)c1c(F)cccc1F was read as TRPML1 inh inactive, AT treatment inactive, TRPML1 ag inactive, TRPV1 PAM inactive and TRPV1 ag inactive.
N=C1/C(=C/c2coc3ccccc3c2=O)C(=O)N=C2SC(c3ccco3)=NN12 was read as TRPML1 inh inactive, AT treatment inactive, TRPML1 ag 81, TRPV1 PAM inactive and TRPV1 ag inactive.
For CCOC(=O)C[n+]1cccc(Br)c1 the results were TRPML1 ag inactive.
Screening CCCCCCCCC(=O)NC(NC(=S)N1CCOCC1)C(Cl)(Cl)Cl (centres undefined) returned TRPML1 inh inactive, AT treatment inactive, TRPML1 ag inactive, TRPV1 PAM inactive and TRPV1 ag 83.
Screening O=C(NCCc1ccccc1)C1COc2ccccc2O1 (centres undefined) returned TRPML1 inh inactive, AT treatment inactive, TRPML1 ag inactive, TRPV1 PAM inactive and TRPV1 ag inactive.
`Cc1ccc(Nc2nc(N)c([N+](=O)[O-])c(N3CCOCC3)n2)cc1C` gave TRPML1 inh inactive, AT treatment inactive, TRPML1 ag inactive, TRPV1 PAM inactive and TRPV1 ag inactive.
For CC(C)CCSc1nc(N2CCOCC2)c2c(c1C#N)CC(C)(C)OC2 the results were TRPML1 inh inactive, AT treatment inactive, TRPML1 ag inactive, TRPV1 PAM inactive and TRPV1 ag 91.
For CCCCn1c(=O)[nH]c2nc3cc(NC(C)=O)ccc3nc2c1=O the results were TRPML1 inh inactive, AT treatment inactive, TRPML1 ag inactive, TRPV1 PAM inactive and TRPV1 ag inactive.
`CCN(CC)CC(O)CN1C(=O)NC(C)(C)C1=O` (centres undefined) gave TRPML1 inh inactive, AT treatment inactive, TRPML1 ag inactive, TRPV1 PAM inactive and TRPV1 ag inactive.
For COc1ccc(-c2sc3ccc(OC)cc3c2C#Cc2cncn2C)cc1 the results were TRPML1 inh inactive, AT treatment 28µM and TRPML1 ag inactive.
Screening N#CC(c1ccccc1)(c1ncc(C(F)(F)F)cc1Cl)N1CCOCC1 (centres undefined) returned TRPML1 inh inactive, AT treatment inactive and TRPML1 ag inactive.
Fc1ccc(/C=N/NC(=S)Nc2ccc(Cl)cc2Cl)cc1 was read as TRPML1 inh inactive, AT treatment 7.1µM, TRPML1 ag inactive, TRPV1 PAM inactive and TRPV1 ag inactive.
Screening Cn1c(SC(C(=O)Nc2ccc(F)cc2)c2ccccc2)nc2ccccc21 (centres undefined) returned TRPML1 inh inactive, AT treatment inactive, TRPML1 ag inactive, TRPV1 PAM inactive and TRPV1 ag 85.
For CCCOc1ccc(/C=c2\sc3nc(-c4ccco4)nn3c2=O)cc1OCC the results were TRPML1 inh inactive, AT treatment inactive, TRPML1 ag inactive, TRPV1 PAM inactive and TRPV1 ag inactive.
Screening COc1cc(/C=N\NC(=O)C2COc3ccccc3O2)cc(OC)c1O (centres undefined) returned TRPML1 inh inactive, AT treatment inactive, TRPML1 ag inactive, TRPV1 PAM inactive and TRPV1 ag 88.
Screening O=S1(=O)CCOC[C@H](c2ccccc2)N1Cc1ccc(F)cc1 returned TRPML1 ag inactive.
`S=c1nc(-c2ccccc2)[nH]c2ccc(Br)cc12` gave TRPML1 inh inactive, AT treatment 32µM, TRPML1 ag inactive, TRPV1 PAM inactive and TRPV1 ag inactive.
`CCn1nc(-c2ccc(C)cc2)nc2c(=O)n(C)c(=O)nc1-2` gave TRPML1 ag inactive.
Screening CCOC(=O)c1ccc(NC(=O)c2cc3c(s2)CCC3)cc1 returned TRPML1 inh inactive, AT treatment inactive, TRPML1 ag inactive, TRPV1 PAM inactive and TRPV1 ag 106.
For CC(C)CSC1=NSC2=NC(=O)/C(=C\c3coc4ccccc4c3=O)C(=N)N12 the results were TRPML1 inh inactive, AT treatment inactive, TRPML1 ag inconclusive, TRPV1 PAM inactive and TRPV1 ag inactive.
`COc1ccc(C(=O)/C=C2\Sc3ccccc3N2C)cc1` gave TRPML1 inh inactive, AT treatment inactive, TRPML1 ag inactive, TRPV1 PAM inactive and TRPV1 ag inconclusive.
Screening CCN1CCN(S(=O)(=O)c2ccc(Cl)c(C(=O)Nc3ccccc3N3CCCCC3)c2)CC1 returned TRPML1 inh inactive, AT treatment inactive, TRPML1 ag 100, TRPV1 PAM inactive and TRPV1 ag inconclusive.
